Screening results: PubChem BioAssay, National Center for Advancing Translational Sciences (NCATS)
USP1 inh: blocks the human USP1/UAF1 deubiquitinase complex. 390,000 compounds, 0.23% hits. recombinant USP1/UAF1, Ub-Rhodamine cleavage fluorescence. O94782. Potency, µM (titrated, usually from 57.1 µM), hits mostly inhibitors; further: nearly all actives have a fitted effect of over 60% in size
Target sequence (O94782 whole entry, looked up): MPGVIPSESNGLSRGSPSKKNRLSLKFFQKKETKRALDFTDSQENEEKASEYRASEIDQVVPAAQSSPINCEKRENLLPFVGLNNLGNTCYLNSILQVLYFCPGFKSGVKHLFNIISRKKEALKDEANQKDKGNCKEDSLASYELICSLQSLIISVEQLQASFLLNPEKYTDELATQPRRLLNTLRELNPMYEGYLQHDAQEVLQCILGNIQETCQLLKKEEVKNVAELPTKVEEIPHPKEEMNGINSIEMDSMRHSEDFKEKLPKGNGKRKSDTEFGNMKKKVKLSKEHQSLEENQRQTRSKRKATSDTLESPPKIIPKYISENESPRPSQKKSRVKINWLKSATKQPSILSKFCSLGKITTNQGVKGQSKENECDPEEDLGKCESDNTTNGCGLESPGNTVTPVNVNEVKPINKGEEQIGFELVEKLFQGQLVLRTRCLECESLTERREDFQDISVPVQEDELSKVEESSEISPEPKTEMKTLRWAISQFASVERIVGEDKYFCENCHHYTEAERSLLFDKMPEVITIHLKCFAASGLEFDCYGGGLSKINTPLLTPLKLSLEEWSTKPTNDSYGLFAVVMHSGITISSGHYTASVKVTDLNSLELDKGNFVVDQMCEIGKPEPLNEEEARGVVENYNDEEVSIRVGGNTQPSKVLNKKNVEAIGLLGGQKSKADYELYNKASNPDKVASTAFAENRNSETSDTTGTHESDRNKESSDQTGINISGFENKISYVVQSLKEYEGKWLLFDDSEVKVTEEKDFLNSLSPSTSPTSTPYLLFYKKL
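Step one: compound is pinned into 1nM USP1/UAF1 in HEPES pH 7.8 buffer with TCEP. Step two: 15 min room-temperature incubation. Step three: Ub-Rho (150nM final) starts cleavage, tracked by fluorescence over six one-minute reads.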
VDR inh: inhibitors of human vitamin D receptor | VDR-SRC2-3 peptide fluorescence polarization, 2 h | 400,000 compounds, 0.93% hits | P11473 | Potency, µM, usual class: inhibitors | AID 504847
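Compounds are added to VDR with labelled SRC2-3 coactivator peptide and held 2 h at room temperature. Inhibition of the VDR–peptide interaction is then read as a change in fluorescence polarization.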
KAT2A inh: blocks human GCN5L2 histone acetyltransferase. Potency, µM (titrated, usually from 58.9 µM), hits mostly inhibitors. GCN5L2 HAT assay, ThioGlo1 CoA-SH fluorescence. 390,000 compounds, 0.21% hits. Q92830. AID 504327
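Titration-based screen in which CoA formation is detected via maleimide probe ThioGlo1 (50uM) turning fluorescent on thiol reaction; substrates H3(1-25) 75uM and acetyl-CoA 70uM, GCN5L2 20nM, 20 min incubation at room temperature.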
PLK1 PBD inh: inhibitors of human PLK1 polo-box domain binding; P53350; Plk1 PBD binding of FITC phosphopeptide, fluorescence polarization; Potency, µM, hits mostly inhibitors; 360,000 compounds, 2.8% hits; further: series mostly up to about 57 µM; nearly all actives have a fitted effect of over 65% in size
PTAP TSG101 blk: blocks PTAP/TSG101 interaction to inhibit HIV-1 budding. Fluorescence polarization, FITC-PTAP peptide / Tsg101 binding. Q99816. 340,000 tested, under 10 active. Potency, µM (titrated, usually from 115 µM), actives largely listed as inhibitors; active means well fitted inhibition curve with a large enough effect in the main read-out, with a control signal flat, not every such curve was filed as active; inconclusive means small, poorly fitted or top-dose-only effect, or effect the other way, or a change in a side signal; inactive means no such curve, though single readings can be large or run the other way
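Fluorescence polarization binding of Tsg101 binding domain (10 uM final) to FITC-labeled PTAP peptide (50 nM final) in HEPES pH 7.5 buffer with NaCl, Tween 20, EDTA, TCEP. Compounds added before peptide; binding 20 min at RT.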
Of the large screens only hits and unclear results are named; the others gave an inactive call; ! = not confirmed by another sample. Sampled rows, rich in hits. Any-hit rate of the full collection: about 3%. Unless noted, the call rests on the fitted dose curve; in most records, active means well fitted curve in the direction sought with a large enough effect; inconclusive means small, poorly fitted or top-dose-only effect, or another doubt; inactive means no such curve, though single readings can be large; an effect the other way counts as inactive or inconclusive.

Cc1ccc(CN2C(=O)C3(c4ccccc42)N(c2cccc(F)c2)C(=O)CS3(=O)=O)cc1 (stereo unspecified)	none (no result: PLK1 PBD inh, PTAP TSG101 blk)
CC(NC(=O)C12CC3CC(CC(C3)C1)C2)C(=O)NCCN(C)C (stereo unspecified)	PLK1 PBD inh 30µM
Cc1sc(NC(=O)c2cc(-c3ccc(Cl)cc3)nc3ccccc23)c(C(N)=O)c1C	KAT2A inh inconclusive, PLK1 PBD inh 13µM
CN1CCN(C(=S)NC(=O)c2ccc(Cl)cc2)CC1	PLK1 PBD inh 27µM
O=C(O)c1[nH]c2ccccc2c1C(c1ccccc1)c1c(C(=O)O)[nH]c2ccccc12	VDR inh inconclusive, PLK1 PBD inh 27µM
S=C(NCCc1ccccc1)Nc1c(Cl)cccc1Cl	PLK1 PBD inh 27µM
O=C(CCl)c1ccc(Cc2ncc(C(F)(F)F)cc2Cl)s1	VDR inh inconclusive, PLK1 PBD inh 2.4µM
Cn1c(=S)c2[nH]c(SCCN)nc2n(C)c1=O	PLK1 PBD inh 27µM (no result: KAT2A inh)
CC1=C/C(=N\OS(=O)(=O)c2ccccc2)C(C)=CC1=O	none
O=C(Nc1ccccc1F)c1nc(SCc2ccccc2F)ncc1Cl	USP1 inh inconclusive (no result: PLK1 PBD inh, PTAP TSG101 blk)
Cc1cc(C#N)c(C)n1-c1cc(S(=O)(=O)N2CCOCC2)ccc1N1CCCC1	VDR inh inconclusive, PLK1 PBD inh 21.2µM (no result: KAT2A inh)
CCOc1ccc(N2C(=O)C(Cl)=C(Nc3ccccc3O)C2=O)cc1	PLK1 PBD inh 8.4µM
COc1ccc(OC)c(CCNC(=O)C(C)n2nc(C)c3c(C)n(-c4ccccc4)nc3c2=O)c1 (stereo unspecified)	PLK1 PBD inh 26.7µM
COc1ccc(NC(=O)C2CCN(C(=O)c3cccs3)CC2)c(OC)c1	VDR inh inconclusive, PLK1 PBD inh 7.5µM
O=C(O)c1ccc(-c2ccccc2)[nH]c1=O	VDR inh inconclusive, PLK1 PBD inh 24µM
CN(CC(=O)Nc1cccc(F)c1)C(=O)CNS(=O)(=O)c1ccc(N(C)C)c([N+](=O)[O-])c1	VDR inh inconclusive, PLK1 PBD inh 15µM
CC1(C)CC(=O)C(C(C#Cc2ccccc2)C2=C(O)CC(C)(C)CC2=O)=C(O)C1	VDR inh 22µM, PLK1 PBD inh 4.2µM
CCOC(=O)N1CC=C2C(C#N)=C(N)C(C#N)(C#N)[C@H](c3cccs3)C2C1 (stereo partly specified)	none
COCCCn1cc(CN2CC(N3CCN(CCN(C)C)CC3)CS2(=O)=O)nn1 (stereo unspecified)	none (no result: USP1 inh, VDR inh, KAT2A inh, PTAP TSG101 blk)
COc1ccc(S(=O)(=O)Nc2c(C(=O)O)[nH]c3ccc(OC)cc23)c(OC)c1	PLK1 PBD inh 15µM
O=S(=O)(c1ccc(Cl)cc1)c1nnn2c1nc(NCc1cccs1)c1sccc12	none (no result: PLK1 PBD inh, PTAP TSG101 blk)
Cc1nc2c3ccccc3nc(NNC(=O)CCC(=O)NCCN3CCN(c4ccccc4F)CC3)n2n1	PLK1 PBD inh 30µM
S=C(Cc1ccc(-c2ccccc2)cc1)N1CCOCC1	none (no result: KAT2A inh)
c1ccc(C2=Nn3c(nnc3-c3cccs3)SC2)cc1	none
CC1(C)C2CCC1(C)C(OC(=O)C[n+]1ccccc1)C2 (stereo unspecified)	VDR inh 22µM, PLK1 PBD inh 19µM
CN(C)S(=O)(=O)c1cccc(-c2nn(-c3ccccc3)cc2/C=C2\SC(=S)NC2=O)c1	USP1 inh inconclusive, KAT2A inh inconclusive, PLK1 PBD inh 21µM
O=C(NCC1CCCO1)C(=O)N/N=C/c1ccccc1C(=O)O (stereo unspecified)	PLK1 PBD inh 27µM
COc1ccc(C[C@@H]2CN3C(=NC[C@@H]3Cc3ccc(O)cc3)N2C[C@H](C)NC(=O)CCC2CCCCC2)cc1	PLK1 PBD inh 27µM
CC(=O)Nc1ccc(SC[C@H](C)CN2CC[C@H](O)CCC2=O)cc1	VDR inh inconclusive, PLK1 PBD inh 19µM
CCOC(=O)c1ccccc1NC(=O)CN(c1ccccc1OC)S(=O)(=O)c1ccc(C)cc1	none (no result: PLK1 PBD inh, PTAP TSG101 blk)
CC(C)c1ccc(N2C(=O)C(Cl)=C(N3CCOCC3)C2=O)cc1	none
CCCOc1ccc2c3c(c(=O)oc2c1)CCCC3	PLK1 PBD inh 7.5µM
COc1ccc(CC(=S)N2CCOCC2)cc1	PLK1 PBD inh 7.5µM
COCCCNCc1cc(C)n(-c2cc(S(=O)(=O)N3CCOCC3)ccc2N2CCCC2)c1C	none (no result: KAT2A inh)
CCc1ccc(NC(=O)C2CCN(S(=O)(=O)c3c(C)noc3/C=C/N(C)C)CC2)cc1	none
COc1ccc(Cl)cc1C(=O)NCc1nc(-c2cccc(C)c2)no1	none (no result: PLK1 PBD inh, PTAP TSG101 blk)
O=c1cnc2cnc(Nc3ccccc3)nc2n1CCc1ccccc1	none (no result: USP1 inh, PLK1 PBD inh, PTAP TSG101 blk)
O=C(Nc1ccccc1N1CCOCC1)c1cccc2ccccc12	none (no result: VDR inh, KAT2A inh, PTAP TSG101 blk)
CC[C@@]1(O)C[C@H](O[C@H]2C[C@@H](N(C)C)[C@@H](O[C@H]3C[C@@H](O)[C@@H](O[C@H]4CCC(=O)[C@@H](C)O4)[C@@H](C)O3)[C@@H](C)O2)c2c(cc3c(c2O)C(=O)c2c(O)cccc2C3=O)[C@H]1C(=O)OC	VDR inh inconclusive (no result: USP1 inh, PLK1 PBD inh, PTAP TSG101 blk)
CC1=C(c2ccc(Cl)cc2)[N+](=O)C(C)(C)N1[O-]	PLK1 PBD inh 12µM
O=c1[nH]c2ccccc2nc1CCc1ccccc1	PLK1 PBD inh 27µM
O=C(Cn1cc2c(n1)CCCC2)Nc1ccccc1Cl	PLK1 PBD inh 24µM
COC(=O)[C@H](Cc1ccccc1)NC(=O)/C=C/[C@H]1O[C@@H](n2ccc(=O)[nH]c2=O)[C@H](O)[C@@H]1O	none (no result: USP1 inh, VDR inh, KAT2A inh, PTAP TSG101 blk)
Cc1ccc(C(=O)Nc2cccc(C(=O)N/N=C/c3ccc(O)cc3)c2)cc1	none
CN(Cc1ccco1)c1nc(-c2ccccc2C(F)(F)F)nc2ccccc12	VDR inh 35µM (no result: USP1 inh, PLK1 PBD inh, PTAP TSG101 blk)
CCOc1ccc2nc(NC(=O)CSc3nc(-c4ccccc4)c(C#N)c(=O)[nH]3)sc2c1	USP1 inh inconclusive, KAT2A inh inconclusive, PLK1 PBD inh 21µM
C#CCNC(=O)C[C@@H]1C[C@@]2(C(=O)OCC)CCC=C2N(CCC2=CCCCC2)C1=O	none (no result: USP1 inh, VDR inh, KAT2A inh, PTAP TSG101 blk)
CCOC(=O)c1sc(=S)n(-c2ccc(OC)cc2)c1C	none
COc1ccc2cc(CCOC3CCCCO3)ncc2c1 (stereo unspecified)	none
COc1ccc(C2=NN(c3nc(-c4ccccc4)c(CC(=O)O)s3)C(c3ccco3)C2)cc1 (stereo unspecified)	KAT2A inh inconclusive, PLK1 PBD inh 10.6µM
Cc1c(C#N)c2ccccc2n1CC(=O)N1CCCc2ccccc21	none
NC(=O)c1cccc(S(=O)(=O)N2CCCCC2)c1	none
COC(=O)c1c(-c2ccc(OC)cc2)oc2ccc(-c3ccc(OC)nc3)cc12	none
O=C1C(Cc2ccccc2)Nc2ncnc(N3CCOCC3)c2N1Cc1ccc(Cl)cc1 (stereo unspecified)	KAT2A inh inconclusive, PLK1 PBD inh 27µM!
Cn1cccc1Cc1nnc(SCC(=O)NCC2CCCO2)n1C (stereo unspecified)	PLK1 PBD inh 24µM
CCOC(=O)c1ccc(N2C(=O)C=CC2=O)cc1	VDR inh 50µM, KAT2A inh inconclusive, PLK1 PBD inh 3.8µM
CN(C)c1ccc(/C=C/C(=O)c2c(O)c3ccccc3oc2=O)cc1	USP1 inh inconclusive, VDR inh inconclusive, PTAP TSG101 blk inconclusive
O=C1C2CC=CCC2C(=O)N1CC1CCCO1 (stereo unspecified)	VDR inh inconclusive, PLK1 PBD inh 23.8µM
O=C1CC(=O)N(Cc2ccco2)C(=S)N1	VDR inh inconclusive, KAT2A inh 18µM, PLK1 PBD inh 21µM
